Experiments:
Assay in all cases: PBM binding z-score (relative to random genomic background probes); higher = stronger binding; sequences stand for … in GC…GCGATTGACAGCGTAGAATGAAGG
[1] = test system: RARb homodimer (NR concentration 270 nM)
How it was run: (§1)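 Scanned fluorescence from custom Agilent 4×180K protein-binding microarrays was regression-normalized. Binding z-scores use random background probes as reference. Ligand-free nuclear receptor dimers were incubated on the arrays for 1 h and detected with antibodies against each partner (one per run).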

[2] = test system: RARg:RXRa (NR concentration 270 nM, RXRa partner concentration 90 nM)
How it was run: as §1

[3] = test system: RARg homodimer (NR concentration 270 nM)
How it was run: as §1

[4] = test system: RXRa DBDmut IVT, anti-RXR (DBD mutation: RXRa K156A/R161A, NR concentration 90 nM)
How it was run: as §1

[5] = test system: RXRa homodimer (NR concentration 180 nM)
How it was run: as §1

[6] = test system: THRa:RXRa (NR concentration 90 nM, RXRa partner concentration 90 nM)
How it was run: as §1

[7] = test system: THRa homodimer (NR concentration 90 nM)
How it was run: as §1

[8] = test system: VDR homodimer (NR concentration 270 nM)
How it was run: as §1

| Sequence | PBM binding z-score [1] | PBM binding z-score [2] | PBM binding z-score [3] | PBM binding z-score [4] | PBM binding z-score [5] | PBM binding z-score [6] | PBM binding z-score [7] | PBM binding z-score [8] |
| --- | --- | --- | --- | --- | --- | --- | --- | --- |
| CCTATCAGTTGACCATAAGGGCAACCGAAGCTCG | 1.93 | 1.48 | 1.03 | 0.139 | 0.916 | 1.98 | 1.26 | 0.554 |
| CGTCCAAGGTCATAGGAGGACAGTGAAGACAGAT | 4.12 | 5.65 | 6.13 | 3.71 | 5.55 | 4.99 | 2.83 | 3.3 |
| CGTCCAAGGTCAGCAGGTCAGTGACAGCGACGTG | 5.12 | 6.43 | 7.03 | 2.63 | 5.26 | 3.87 | 2.43 | 2.08 |
| GCCAGCAGGCCATTTGGGTCACTCAATGACGGGC | 1.78 | 1.14 | 1.3 | -0.31 | 0.736 | 1.8 | 0.516 | 0.49 |
| CCTATTAGTTGACCATAAGGGCAACCGAAGCTCG | 2.05 | 1.31 | 0.855 | 0.655 | 1.02 | 2.02 | 1.34 | 1.07 |
| ATATGTAGGTTAAGGGTGATTCAGGTTGGTTCGC | 1.8 | 1.14 | 1.06 | 0.792 | 1.62 | 1.56 | 1.39 | 1.41 |
| AGTCAAAGTTCACTATGTAACGTAAGATTCAGCT | 3.66 | 4.55 | 5.44 | 4.2 | 3.68 | 1.36 | -0.244 | 3.86 |
| GATACAGGGTCACGGCCAGAGTACGCGTATTGAT | 3.98 | 6.54 | 6.18 | 2.92 | 7.78 | 4.17 | 2.03 | 3.26 |
| TCTTGTAGATCAACAGGAGGTTAACAAAGATCGA | 0.875 | 1.22 | 0.542 | 0.267 | 1.3 | 1.22 | 0.0101 | -0.33 |
| CCGACTGGGGCATAAGGTTACCATCAGCCAGCCC | 1.72 | 1.41 | 1 | -0.242 | 1.03 | 1.98 | 1.33 | -0.0619 |
| ATCTCTAGGTAAAGTTCAGTGAGAGATCGATAGA | 2.43 | 1.84 | 2.47 | 1.21 | 1.06 | 1 | 0.0803 | 1.28 |
| CTACCAAGGTGAACAAAGTCGTTGATTACTATTC | 0.608 | 0.623 | 0.808 | 0.695 | 0.378 | 1.69 | 0.927 | 0.24 |
| CCGACTGAGGCATAAGGTTACCATAAGCCAGCCC | 1.13 | 0.506 | 0.395 | 0.281 | 0.885 | 2.07 | 1.53 | 0.195 |
| CCTTACGGGTCGCGAGGTTATAGCACGACGAGCG | 1.57 | 3.39 | 2.09 | 0.0933 | 4 | 2.25 | 0.349 | 0.904 |
| CCTAGCAGGCCTGGGTCACTCAAGCATTTCGCTT | 1.69 | 1.25 | 0.967 | -0.144 | 0.958 | 1.48 | 0.229 | -0.269 |
| ATCGAAAGGTCGAGGTGAGGATAGAGAAAGGGAA | 3.07 | 4.35 | 4.28 | 0.642 | 4.31 | 3.87 | 1.64 | 0.466 |
| TAGCCTAGGTCATGCGGGCCAGTAAAGTGTCGGC | 2.88 | 3.9 | 4.1 | 1.04 | 2.94 | 2.98 | 0.78 | 0.405 |

| Sequence | PBM binding z-score [1] | PBM binding z-score [2] | PBM binding z-score [3] | PBM binding z-score [4] | PBM binding z-score [5] | PBM binding z-score [6] | PBM binding z-score [7] | PBM binding z-score [8] |
| --- | --- | --- | --- | --- | --- | --- | --- | --- |
| CTACCAAGGTGAACAAGGTCGTTAATTACTATTC | 2.04 | 1.86 | 1.55 | 1.48 | 1.91 | 3.19 | 1.99 | 2.64 |
| GCAGACAGGTGAAACGCAGGTCACTCAGGGTGGC | 3.35 | 5.21 | 2.47 | -0.32 | 2.43 | 3.6 | 0.663 | 0.199 |
| CCTATTAGTTGACCATAAGGGCATCCGAAGCTCG | 1.78 | 1.12 | 1.02 | 0.721 | 0.568 | 1.89 | 1.35 | 1.26 |
| CCGAGTCGGTTATGGGGCATTCAGGCAACGGTGA | 0.462 | -0.0743 | -0.117 | -0.648 | -0.27 | 0.224 | -0.00692 | 0.0226 |
| TATACAGGGTCAAGGGCCAGAGTACGAATGTCGA | 3.62 | 5.65 | 5.33 | 2.14 | 6.23 | 3.68 | 1.08 | 2.13 |
| TCTGCTCGGTCAACGATGGTCAGCTAATCTGCTA | 1.65 | 1.41 | 2.83 | 0.129 | 0.25 | 0.269 | -0.89 | -0.978 |
| ACTGACAGGTGATGAAGGTAACTCAGGCTATCAT | -0.0164 | 0.199 | 0.358 | -0.478 | 0.16 | 0.769 | -0.122 | -0.152 |
| TGAATGAGGGTATAAGATCAGGGAACGTTGCAAA | -0.0361 | 0.617 | 0.546 | -0.155 | 0.383 | 0.461 | -0.277 | 0.159 |
| CGAACGAGGGCATGAGTTGATACCAAATGCCGAT | 1.11 | 1.48 | 1.6 | 2.37 | 0.992 | 1.37 | -0.127 | 1.57 |
| TCTGCTAGGTCAGTTGGTCATCTAACGAGCTGCC | 2.81 | 2.87 | 3.99 | 0.589 | 1.25 | 1.63 | 0.119 | -0.506 |
| CTCGAAAGGTCGTGCTCAGGCGAGTATACCAAAC | 2.65 | 4.35 | 3.64 | 1.3 | 4.75 | 2.88 | -0.037 | 0.812 |
| ATCGAAAGGCCGAGGTGAGTATAGAGAAAGGGAA | 0.669 | 0.835 | 1.25 | -0.863 | 0.294 | 0.936 | 0.0762 | -0.433 |
| AGTCAGAGTTCACTAGGTAACGTAAGATTCAGCT | 2.83 | 4.11 | 4.7 | 4.73 | 3.63 | 1.85 | 0.172 | 5.65 |
| CTCGAAAGGTCGGTGGAGGTGAGTATACGGATAA | 2.57 | 2.73 | 2.83 | 0.607 | 2.32 | 4.27 | 0.235 | 0.546 |
| CGAAATAGGTCATCCAGGACAGTGAATACATTGA | 3.71 | 5.08 | 4.84 | 2.26 | 4.96 | 3.96 | 1.19 | 1.92 |
| CGAACTAGGTCATCCACGACAGTGAATACATTGA | 2.85 | 3.96 | 4.77 | 2.28 | 2.9 | 2.79 | 1.22 | 1.44 |
| CCAGACCGGTGAGAAGGTAACTCAGCCTCGATTA | 0.199 | 0.0096 | 0.0397 | -0.539 | -0.308 | -0.0126 | -0.0326 | 0.281 |
